# Test results taken from PubChem BioAssay (EPA / NIEHS).
# Calls of active or inactive are those of the source. How the source made its calls: active means hit-call score of the fitted dose curve at least 0.9, where 1 is the maximum; inactive means score below 0.9.
# Test: ATG_AP_2_CIS: Attagene CIS-FACTORIAL HepG2 Assay for human Activator Protein 2 (AP-2) (AID 2282932)
# Settings: HepG2 AP-2 cis-reporter, Attagene transcription factor profiling; actives raise or lower the signal
# Procedure: ATG_CIS is a cell-based, multiplexed-readout assay that uses HepG2, a human liver cell line, with measurements taken at 24 hours after chemical dosing in a 24-well plate.ATG_AP_2_CIS is one of 52 assay component(s) measured or calculated from the ATG_CIS assay. It is designed to make measurements of mRNA induction, a form of inducible reporter, as detected with fluorescence intensity signals by Reverse transcription polymerase chain reaction (RT-PCR) and Capillary electrophoresis technology.Data from the assay component ATG_AP_2_CIS was analyzed into 1 assay endpoint. This assay endpoint, ATG_AP_2_CIS, was analyzed with bidirectional fitting relative to DMSO as the negative control and baseline of activity. Using a type of inducible reporter, measures of mRNA for gain or loss-of-signal activity can be used to understand the reporter gene at the transcription factor-level as they relate to the gene TFAP2A and TFAP2B and TFAP2D. Furthermore, this assay endpoint can be referred to as a primary readout, because this assay has produced multiple assay endpoints where this one serves a reporter gene function. To generalize the intended target to other relatable targets, this assay endpoint is annotated to the dna binding intended target family, where the subfamily is basic helix-turn-helix leucine zipper.
# Human liver HepG2 cells are transiently transfected with multiple reporter transcription units (MRTUs) in 6-well plates using FuGene 6 reagent (Roche; 3 ml FuGene/1 mg DNA). The MRTU constructs are regulated by a cis-regulating element (promoter). […] A major difference between the CIS and TRANS system is that in CIS activities of endogenous TFs are measured, whereas the TRANS assay evaluates changes in activities of exogenous, chimeric NR-Gal4 proteins. […] At the end of 24 hour incubation, total RNA was isolated using TriZol reagent (Invitrogen). The isolated RNA is then reverse-transcribed using oligo(dT) primer and Mo-MLV reverse transcriptase (Invitrogen) with DNAse I (Ambion) treatment for 30 min. The one-tenth of the produced cDNA was amplified by PCR using Taq DNA polymerase (Invitrogen) and two reporter sequence-specific primers. The PCR products were fluorescently labeled by primer extension with 6-arboxyfluorescein (6-FAM) 5'-labeled reporter sequence-specific primer (2 min at 95 C, 20 s at 68 C and 10 min at 72 C) and these products were digested with 5U of HpaI (New England Biolabs) for 2h at 37 C. The fragments were purified using Qiaquick PCR columns (Qiagen), analyzed on an ABI 3130xL genetic analyzer (Applied Biosystems) with peak positions identified by using a set of X-rhodamine (ROX)-labeled MapMarker1000 molecular weight standards (BioVentures). The raw capillary electrophoresis data was processed using Attagraph software (Attagene).
SMILES,outcome,AC50
CC1(C)[C@H](C(=O)OCc2cccc(Oc3ccccc3)c2)[C@@H]1C=C(Cl)Cl,inactive,
C=C[C@@H](C)CCC=C(C)C,inactive,
CCCCCCCCCCC(CO)CCCCCCCC (stereo not given),inactive,
CC(=O)O[C@]1(C(C)=O)CC[C@H]2[C@@H]3C[C@H](C)C4=CC(=O)CC[C@]4(C)[C@H]3CC[C@@]21C,inactive,
CC(C)=CCCC(C)=CCCC(C)=CCO,inactive,
C[C@]12CC[C@H]3[C@@H](CCC4=CC(=O)CC[C@@]43C)[C@@H]1CC[C@@H]2C(=O)CO,inactive,
OC[C@H]1O[C@H](O[C@]2(CCl)O[C@H](CCl)[C@@H](O)[C@@H]2O)[C@H](O)[C@@H](O)[C@H]1Cl,inactive,
Cc1c(Cl)c(=O)oc2cc(O)ccc12,inactive,
O=C[C@@H](O)[C@H](O)[C@H](O)CO,inactive,
Fc1c(F)c(F)c(Br)c(F)c1F,inactive,
CNCCCC12CCC(c3ccccc31)c1ccccc12,inactive,
Sc1nc(S)nc(S)n1,inactive,
NNc1nc(-c2ccc(N)cc2)cs1,inactive,
O=C(O)c1cccc(C(F)(F)F)c1,inactive,
CCCCCCCCCCCCCOS(=O)(=O)O,inactive,
CCCCCCCCCC=O,inactive,
O=[N+]([O-])c1ccc(C=Cc2ccc([N+](=O)[O-])cc2S(=O)(=O)O)c(S(=O)(=O)O)c1,inactive,
CCn1c2ccccc2c2cc(N)ccc21,inactive,
Cc1ccc(C(=O)O)o1,inactive,
NCCNCCN,inactive,

SMILES,outcome,AC50
C=C(C)C(=O)OCCOC(=O)CC(C)=O,inactive,
C=C(C)[C@@H]1CC[C@@H](C)C[C@@H]1O,inactive,
O=c1[nH]nnc2ccccc12,inactive,
CC(C)C1CCC(O)CC1 (stereo not given),inactive,
O=C(O)c1ccc(C(=O)O)cc1,inactive,
CC(C)=CCC/C(C)=C/COC=O,inactive,
Clc1ccc(Cl)c(Cl)c1Cl,inactive,
Cc1ccc(C=O)s1,inactive,
O=S(=O)(O)c1cccc2c(S(=O)(=O)O)cccc12,inactive,
CCOC(=S)SSC(=S)OCC,inactive,
C=CCOc1nc(OCC=C)nc(OCC=C)n1,inactive,
Cc1ccccc1C=O,inactive,
NC(=O)c1ccccc1Cl,,76.4 µM (active)
O=C(O)c1cn(C2CC2)c2cc(N3CCNCC3)c(F)cc2c1=O,inactive,
CC(=O)C(=O)O,inactive,
C=C[Si](OCC)(OCC)OCC,inactive,
CCCCCCCCCOC(C)=O,inactive,
OC1OC[C@@H](O)[C@H](O)[C@H]1O (stereo not given in full),inactive,
Cc1ccc(Nc2ccc(O)c3c2C(=O)c2ccccc2C3=O)cc1,inactive,
O=C(Oc1ccccc1)c1ccc(O)cc1,inactive,
